Compounds with a hit are over-represented: about 3.8% of the library has one in this group of screens.
B2AR arrestin ag: beta-arrestin recruitment by human beta2-adrenergic receptor ligands; HTLA Tango cells, beta-arrestin recruitment, luciferase luminescence, 18 h; 44,000 tested, under 10 active; AID 1347077; P07550; Potency, µM (doses to about 46.1 µM), usual class: activators;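 note: potency is the fitted concentration of half-maximal effect; 0% = DMSO and full agonism = EC100 isoproterenol or metaproterenol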
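Luminescence read-out: arrestin recruitment to recombinant beta2-AR releases tTA, inducing luciferase. Cells exposed 18 hr at 37 degrees C to up to 46 microM compound; %Activity from corrected signal, concentration-response curves classified by r2, magnitude and efficacy.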
NTMT1 inhibitor: NTMT1 methyltransferase inhibition | Q9BV86 | actives 2.5% (n = 59,000) | AID 1645870 | NTMT1 MTase-Glo SAH luminescence, purified enzyme | Potency, µM (highest dose often 114 µM), inactives show at the highest dose activity change, negative = inhibition, usual class: inhibitors;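 note: potency is the fitted concentration of half-maximal effect; plate controls were DMSO vehicle for no effect and no enzyme for full effect; nearly all actives have a fitted effect of over 65% in size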
GPR32 ag: GPR32 (DRV1) agonism, beta-arrestin recruitment | O75388 | CHO-K1 GPR32 beta-arrestin PathHunter luminescence, 90 min; zero percent set by DMSO-only wells | activation, % at 76.9 µM | actives 2.5% (n = 48,000) | AID 1346428;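 active = activation of at least 60% and not above a set upper limit, about 1 call in 100 departs from these limits; inconclusive = activation of 40% to 60%, or above that upper limit; inactive = activation under 40%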; note: 0% is about no effect
Target sequence (O75388 whole entry, looked up): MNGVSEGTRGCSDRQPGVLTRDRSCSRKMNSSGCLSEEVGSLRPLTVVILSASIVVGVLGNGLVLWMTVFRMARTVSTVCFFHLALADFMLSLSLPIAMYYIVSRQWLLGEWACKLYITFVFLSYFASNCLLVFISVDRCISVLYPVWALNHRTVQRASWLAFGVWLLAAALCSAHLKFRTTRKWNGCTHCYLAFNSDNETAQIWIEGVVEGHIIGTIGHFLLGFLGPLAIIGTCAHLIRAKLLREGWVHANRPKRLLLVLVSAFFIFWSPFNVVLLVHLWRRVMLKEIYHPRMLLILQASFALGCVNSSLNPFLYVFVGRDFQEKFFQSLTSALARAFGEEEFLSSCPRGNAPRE
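PathHunter enzyme-fragment complementation, CHO-K1 GPR32 stable line; 2,500 cells/well, overnight attach; cpd 90 min 37 °C 5% CO2; detection reagent 1 h RT; chemiluminescence. DMSO = EC0.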
PTAP-TSG101 blk: inhibitors of HIV-1 PTAP binding to human TSG101, validation | Q99816 | Fluorescence polarization, FITC-PTAP peptide/Tsg101, 20 min | Potency, µM (series often up to 115 µM), actives largely listed as inhibitors | 44,000 tested, under 10 active; note: potency is the fitted concentration of half-maximal effect; 0% is about no effect
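The Tsg101 binding domain, at 10 uM final, is mixed with compound and a FITC peptide bearing the PTAP motif (50 nM final). After 20 min at r.t., polarization is measured; actives defined by CRC class, efficacy cut-off 60% inhibition.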
GALK inh: GALK (human) enzyme inhibition | Potency, µM (doses to about 57.5 µM), for the others: at the top dose activity, negative = inhibition, usual class: inhibitors | P51570 | 44,000 tested, under 10 active | recombinant GALK, Kinase-Glo ATP luminescence, 1 h;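 note: plate controls were full GALK reaction for no effect and reaction lacking GALK for full effect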
Target sequence (P51570 whole entry, looked up): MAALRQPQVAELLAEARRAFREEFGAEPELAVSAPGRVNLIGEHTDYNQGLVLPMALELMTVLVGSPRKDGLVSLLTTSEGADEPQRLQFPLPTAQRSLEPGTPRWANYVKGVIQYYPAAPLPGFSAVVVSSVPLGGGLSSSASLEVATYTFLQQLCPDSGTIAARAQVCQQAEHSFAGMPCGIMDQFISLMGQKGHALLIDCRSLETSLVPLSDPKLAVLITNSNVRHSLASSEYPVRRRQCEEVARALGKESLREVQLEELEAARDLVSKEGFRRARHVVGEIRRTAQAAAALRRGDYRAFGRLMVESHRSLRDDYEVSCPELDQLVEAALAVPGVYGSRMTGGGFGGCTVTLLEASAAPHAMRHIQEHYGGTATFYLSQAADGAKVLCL
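5 nM GALK with 35 µM ATP and 100 µM galactose in HEPES pH 8.0, MgCl2, NaCl, DTT, BSA; 1 h RT reaction, remaining ATP detected by Kinase-Glo Plus luminescence after 10 min; qHTS concentration series.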
OvCa metastasis: inhibitors of ovarian cancer cell adhesion and invasion in omental model | Potency, µM (doses to about 45.8 µM), for the others: at the top dose activity change, negative = inhibition, actives largely listed as inhibitors | SKOV3ip1-GFP adhesion/invasion on 3D omental model, fluorescence | actives 0.1% (n = 46,000);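 note: potency is the fitted concentration of half-maximal effect; plate controls were DMSO wells for no effect and tomatine positive control wells for full effect; nearly all actives have a fitted effect of over 65% in size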
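A 3D layer of primary human omental fibroblasts, mesothelial cells, fibronectin and collagen I, grown 48 hr, received SKOV3ip1-GFP cells in serum-free medium plus compounds at 0.36-46 umol/L. After 2 hr RT and 16 hr 37 C, fixed adherent GFP cells were counted; normalized to DMSO and tomatine.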
* hit, by the source's call; i = inactive; ? = inconclusive; nt = no result shown; ! = not active in a repeat; [ ] = another dose, or the depositor's remark. Unless noted, calls come from the whole dose curve; as a rule, active = well fitted curve in the direction sought with a large enough effect; inconclusive = small, poorly fitted or top-dose-only effect, or another doubt; inactive = no such curve, though single readings can be large; an effect the other way counts as inactive or inconclusive.

SMILES | B2AR arrestin ag | NTMT1 inhibitor | GPR32 ag | PTAP-TSG101 blk | GALK inh | OvCa metastasis
N#Cc1ccccc1NC(=O)CSc1ncn[nH]1 | i | 6% | -2 | i | 2% | 9%
CCOc1ccc(CCNC(=O)CN2CCN(Cc3ccc(F)cc3Cl)C2=O)cc1OCC | i | ? | 75* | i | -7% | 6%
CCc1ccc(NC(=O)C2CCN(c3ccc(Sc4ccc(C)cc4)nn3)CC2)cc1 | i | -7% | 19 | i | 5% | -2%
CCN(CCCNC(=O)CSc1cc(=O)n(C)c2ccccc12)c1ccccc1 | i | ? | -3 | i | 7% | i
CCn1c(=O)cc(OCC(=O)NCc2ccccc2Cl)c2ccccc21 | i | -9% | 71* | i | -2% | -4%
Cc1ccc(CN2CCCn3nc(C(=O)NCCc4ccc(Cl)cc4)cc3C2=O)cc1 | i | 14% | 115* | i | 3% | -8%
Cc1ccc(NC(=O)C2CCN(S(=O)(=O)c3cccc4nonc34)CC2)c(Cl)c1 | i | -3% | 16 | i | 0% | 1%
CCOc1ccc(CCNC(=O)c2cc3cc4ccc(OC)cc4nc3s2)cc1OCC | i | 13% | 65* | i | 2% | i
Cc1ccc(N2CC(c3nc(-c4ccc(Cl)cc4)no3)CC2=O)cc1F (stereo unspecified) | i | 2% | 6 | i | 1% | -1%
COc1ccc2c(C)cc(SCC(=O)Nc3nsc(-c4ccccc4C)n3)nc2c1 | i | 5% | -6 | i | 2% | -10%
CCc1ccc(NC(=O)COC(=O)CCCC2=NS(=O)(=O)c3ccccc3N2)cc1 | i | -12% | 64* | i | 0% | i
Cc1cccc(-n2ncc(C(=O)N3CCN(c4ccc(C)cc4C)CC3)c2C2CCN(C(=O)OC(C)(C)C)CC2)c1 | i | 3% | -15 | i | 4% | i
COc1ccc(NC(=O)c2c(NC(=O)c3ccncc3)sc3c2CCC(C(C)(C)C)C3)cc1 (stereo unspecified) | i | 18% | 66* | i | 0% | -7%
COCCCNC(=O)Cn1c(=O)n(CCCC(=O)NCc2ccc(C)cc2)c(=O)c2ccccc21 | i | 14% | 14 | i | 1% | -8%
COc1cc(F)c(S(=O)(=O)Nc2c(C)n(C)n(-c3ccccc3)c2=O)cc1OC | i | 5% | -4 | i | 0% | -3%
O=C(Nc1cccc(-c2cn3cccnc3n2)c1)c1cc(Br)ccc1Cl | i | 8% | 83* | i | 0% | 4%
CCc1ccc(NS(=O)(=O)c2ccc(NC(=O)N3CCCC3)cc2)cc1 | i | 7% | 69* | i | 2% | i
CCOc1ccc(/C=C/C(=O)Nc2sc3c(c2C(=O)OC)C(C(=O)OC)CC3)cc1 (stereo unspecified) | i | 10µM* | -6 | i | -1% | 3%
c1ccc(CNc2nc(-c3cccs3)nc3ccccc23)cc1 | nt | 5% | nt | nt | nt | nt
COc1cc(NS(=O)(=O)c2ccc(N)cc2)nc(C)n1 | nt | -8%[57.5 µM] | 9 | nt | nt | nt
O=C(CC1Nc2cccc3cccc(c23)NC1=O)Nc1ccc(F)cc1 (stereo unspecified) | i | -20% | 64* | i | 1% | -8%
Cc1ccc(CCNC(=O)c2cc3ccccn3n2)cc1 | i | nt | 111* | i | 4% | i
C[C@H]1O[C@@H](O[C@H]2CC[C@@]3(C)[C@H](CC[C@@H]4[C@@H]3C[C@@H](O)[C@]3(C)[C@@H](C5=CC(=O)OC5)CC[C@]43O)C2)C[C@H](O)[C@@H]1O[C@H]1C[C@H](O)[C@H](O[C@H]2C[C@H](O)[C@H](O[C@@H]3O[C@H](CO)[C@@H](O)[C@H](O)[C@H]3O)[C@@H](C)O2)[C@@H](C)O1 | nt | 38%[57.5 µM] | 76* | nt | nt | nt
N#Cc1c(-n2ncnc2-c2ccc(F)cc2)sc2c1CCCCC2 | i | -14% | 69* | i | -1% | -4%
Oc1cccc(-c2nc(N3CCOCC3)c3sccc3n2)c1 | nt | 40µM* | nt | nt | nt | nt
SMILES | B2AR arrestin ag | NTMT1 inhibitor | GPR32 ag | PTAP-TSG101 blk | GALK inh | OvCa metastasis
CCn1c(=O)cc(OCC(=O)NCc2ccccc2OC)c2ccccc21 | i | -1% | 118* | i | 8% | i
Cc1ccc(-n2ncc3c(NCCc4ccccc4)ncnc32)cc1Cl | i | -27% | 117* | i | ? | 1%
Cc1ccc(NC(=O)CSc2c3c(nc4ccccc24)CCCC3)cc1F | i | -3% | 65* | i | -2% | -23%
COc1ccc(-n2c(SCC(=O)N3CCc4ccccc43)nc3c([nH]c4ccccc43)c2=O)cc1 | i | 0% | 110* | i | -1% | i
Nc1ncnc2c1c(I)cn2C1OC(CO)C(O)C1O (stereo unspecified) | nt | 1.4µM* | nt | nt | nt | nt
CCN(CC)CCOc1ccc(Nc2ncc3cc(-c4c(Cl)cccc4Cl)c(=O)n(C)c3n2)cc1 | nt | 79µM*! | nt | nt | nt | -25%
O=C(Nc1ccc(Br)c2cccnc12)c1cccc2ccccc12 | i | -11% | 31 | i | 2% | i
Cc1ccccc1C(=O)OCc1cc(=O)n2c(C)csc2n1 | i | -11% | 75* | i | -1% | 0%
O=C(COc1ccccc1Cl)Nc1ccc2oc(-c3ccccc3F)nc2c1 | i | 17% | -8 | i | 0% | i
COc1ccc(NC(=O)CC2Nc3cccc4cccc(c34)NC2=O)cc1 (stereo unspecified) | i | 79µM* | 29 | i | 0% | i
COC(=O)c1c(NC(=O)CCCOc2ccc(C)cc2)sc2c1C(C(=O)OC)CC2 (stereo unspecified) | i | 18µM* | -14 | i | -23% | -4%
O=C(COc1ccc(F)cc1)Nc1ccc2nc(SCc3ccccc3)sc2c1 | i | ? | 0 | i | 0% | 2%
COc1ccc(NC(=O)CSc2nc(-c3ccco3)cc(C(F)(F)F)n2)cc1 | i | 14% | 95* | i | 3% | -3%
O=C(NCCc1nc2ccccc2n1Cc1ccc(Cl)cc1)c1ccccc1 | i | 12% | 81* | i | 1% | -1%
CN(C)S(=O)(=O)N(CC(=O)NCCSCc1ccc(Cl)cc1Cl)c1ccccc1 | i | 0% | 48 | i | 2% | 29%
CCC(=O)Nc1ccc2nc(SCc3ccc(C)cc3)sc2c1 | i | 7% | 86* | i | -10% | i
O=C(c1ccc(Br)cc1)N(Cc1ccco1)c1ccccn1 | i | -27% | -11 | i | -4% | 0%
COc1cc(OC)c(/C=C2\C(=O)Nc3ccccc32)c(OC)c1 | nt | -3% | nt | nt | nt | nt
Cc1ccc(-n2ncc3c(Nc4cccc(Cl)c4)ncnc32)c(C)c1 | i | -3% | -8 | i | 1% | 10µM*
